HepG2 viability – counter-screen for TGF-b inhibitors: cytotoxicity in HepG2 cells | HepG2 CAGA-GFP viability, ATP luminescence, 18 h | Potency, µM (series often up to 46.1 µM), actives largely listed as cytotoxic | 0.76% of 410,000 active | AID 588856
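CellTiter-Glo luminescence gave cytotoxicity after 18 hours at 37 degrees C. The cells were HepG2 CAGA-GFP in 1% FBS DMEM, stimulated with 500 pg/mL TGF-beta after compound addition. %Activity was normalised to no-cell wells (complete cell-killing) and DMSO (no toxicity), and curves were fitted and classified.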
HT1080-NT tox – kills 2HG-producing HT-1080-NT fibrosarcoma cells. HT-1080-NT fibrosarcoma viability, CellTiter-Glo ATP luminescence, 48 h. Potency, µM (doses to about 46.1 µM), actives largely listed as cytotoxic. 1.6% of 360,000 active. AID 686970;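 note: NT is the 2HG producing partner of a matched IDH1 knockdown line; nearly all actives have a fitted effect of over 55% in size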
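Compounds were tested in concentration-response format on HT-1080-NT cells for 48 hours at 37 degrees C. Cell viability came from CellTiter-Glo luminescence; curves were classified by r2, response magnitude and activity.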
HT1080 IDH1KD tx – toxicity to HT-1080 IDH1 knockdown cells (counter line); HT-1080 IDH1 knockdown viability, ATP luminescence, 48 h; Potency, µM (series often up to 46.1 µM), usual class: cytotoxic; 2% of 360,000 active; AID 686971
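Viability of IDH1-knockdown HT-1080 fibrosarcoma cells was assessed by CellTiter-Glo after 48 h at 37 °C with titrated compound; concentration-effect curves were classified by fit quality and response size.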
IL1B secr inh – inflammasome signaling inhibition, IL-1 beta readout | THP-1 LPS/ATP IL-1B secretion, AlphaLISA, 16 h; stronger effect = lower value | activity change, % at 57.5 µM | 4.7% of 360,000 active; in the data active = activity change below about -50%; inconclusive = mostly about -30% to -49%
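Secreted IL-1B measured by AlphaLISA bead assay after 16 h compound exposure of THP-1 cells; compounds (final up to 57.5 uM) added 1 h before LPS (250 ng/mL) and ATP (1.25 mM) stimulation; lower signal means less secretion.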
Giardia killer – kills Giardia lamblia | activity change, % at 7.66 µM, hits read low | 0.15% of 340,000 active | Giardia lamblia trophozoite viability; in the data active = activity change below about -80%; inconclusive = between about -30% and that limit;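 note: parasites exposed to compound for two days anaerobically before the ATP read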
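Killing of trophozoites was scored by loss of ATP luminescence after a 48 hrs anaerobic exposure to compounds at 37 deg C, using 100 cells per well.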
TGFb SMAD3 inh – blocks TGF-b signaling; HepG2 CAGA-GFP TGF-b/SMAD3 reporter, GFP fluorescence, 18 h; TGF-beta stimulated, 500 pg/mL final; Potency, µM (titrated, usually from 46.1 µM), actives largely listed as inhibitors; 1.2% of 410,000 active; AID 588855; note: nearly all actives have a fitted effect of over 65% in size
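TGF-beta reporter screen: HEPG2 CAGA-GFP, 1% FBS, 500 pg/mL TGF-beta final, 18 h; per-cell GFP summed per well; curves fitted and categorized by class.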
Large screens that a line does not name were inactive. Most compounds without a hit are left out; they make up all but 6.5% or so of the library. Unless noted, calls come from the whole dose curve; as a rule, active = well fitted curve in the direction sought with a large enough effect; inconclusive = small, poorly fitted or top-dose-only effect, or another doubt; inactive = no such curve, though single readings can be large; an effect the other way counts as inactive or inconclusive.

O=C(Cc1n[nH]c(=O)[nH]c1=O)N/N=C/c1cccc(Cl)c1	none
O=C(NCc1ccco1)/C(=C/c1cccc(C(F)(F)F)c1)c1nc2ccccc2[nH]1	HT1080-NT tox inconclusive, HT1080 IDH1KD tx inconclusive, IL1B secr inh -115
CN1C(c2ccc(F)cc2)=CS/C1=C(\C#N)c1nnc2n1-c1ccccc1SC2	HT1080 IDH1KD tx inconclusive, IL1B secr inh -79
Cc1ccccc1CN1C[C@@H]2C[C@@H](c3cn[nH]c3-c3ccc(F)cc3)N3CCC[C@@]23C1=O	HT1080-NT tox inconclusive, IL1B secr inh -51, TGFb SMAD3 inh inconclusive
Cc1ccc(CN2CCSc3ccc(C(=O)NCCCN4CCN(C)CC4)cc32)cc1	HT1080-NT tox 26µM, HT1080 IDH1KD tx inconclusive
O=C(N[C@@H](Cc1ccccc1)C(=O)OCc1ccccc1)c1nc[nH]c1C(=O)N1CCN(c2ccccc2)CC1	TGFb SMAD3 inh inconclusive
Cc1cc(OCC(=O)N2CCc3ccccc3C2)c(C)cc1Br	IL1B secr inh -55, TGFb SMAD3 inh inconclusive
Cc1ccc2[nH]cc(CCNC(=O)c3cccs3)c2c1	IL1B secr inh -75
Cc1cn2c(=O)cc(COC(=O)COc3ccc(F)cc3)nc2s1	none (no result: HT1080-NT tox, HT1080 IDH1KD tx, IL1B secr inh, Giardia killer)
CC(C)(C)n1nnnc1C(c1cccs1)N1CCN(Cc2ccc3c(c2)OCO3)CC1 (configuration not stated)	none
CCCCOC(=O)C1[C@H]2C(=O)N(Cc3cccs3)C[C@]23C=C[C@H]1O3 (some centres not stated)	none
O=C(Nc1ccc2nc(C3CC3)n(Cc3ccc(F)cc3)c(=O)c2c1)c1ccco1	IL1B secr inh -51, TGFb SMAD3 inh inconclusive
C/C(=N\NC(=O)c1cc(O)cc(O)c1)c1ccc(NC(=O)Cc2ccccc2)cc1	HT1080 IDH1KD tx inconclusive
O=C1c2ccccc2C(=O)N1Cc1ccco1	none
COCC1CCN(Cc2cn(Cc3ccccc3)nc2-c2cc3ccccc3o2)CC1	HT1080 IDH1KD tx inconclusive, IL1B secr inh -61
CC(C)c1ccc(NC(=O)c2ccc(-c3ccnn3C)c3ccoc23)cc1	HT1080-NT tox 14.6µM, HT1080 IDH1KD tx 18.4µM (no result: Giardia killer)
CCN(CC)CCOC(=O)c1ccc(N/C=C(/C#N)c2nc(-c3cc4ccccc4oc3=O)cs2)cc1	Giardia killer -89
COc1ccc(NC(=O)CCOc2cc(C)ccc2C)cc1S(=O)(=O)N1CCCCC1	IL1B secr inh -54
O=C(CSC1=Nc2ccccc2C2=NC(CCC(=O)NC3CCCCC3)C(=O)N12)Nc1cccc(C(F)(F)F)c1 (configuration not stated)	none (no result: HT1080-NT tox, HT1080 IDH1KD tx, IL1B secr inh, Giardia killer)
Cc1ccc(Nc2nc(-c3cccnc3)cs2)cc1Cl	none
CC(=O)OC(Cn1nc(C)cc1C)c1ccccc1 (configuration not stated)	none
CC(=O)O[C@H]1CC[C@H]2[C@@H]3CCc4cc(O)ccc4[C@H]3CC[C@]12C	HT1080-NT tox 18µM, HT1080 IDH1KD tx inconclusive, TGFb SMAD3 inh inconclusive
Cc1cc(C(=O)CSc2nnnn2C)c(C)n1CCc1ccc(F)cc1	HT1080-NT tox inconclusive, HT1080 IDH1KD tx inconclusive
CC(C)c1ccc(NC(=O)CN2C(=O)NC(Cc3c[nH]c4ccccc34)C2=O)cc1 (configuration not stated)	HT1080-NT tox inconclusive, HT1080 IDH1KD tx inconclusive, IL1B secr inh -59, TGFb SMAD3 inh inconclusive
COc1ccc(-c2nc3cccc(C)n3c2Nc2ccc(C)cc2)cc1	none (no result: HepG2 viability, IL1B secr inh, TGFb SMAD3 inh)
COc1ccc(CC(N)c2csc(NC(=O)NCCc3ccc(OC)c(OC)c3)n2)cc1 (configuration not stated)	HT1080-NT tox inconclusive, HT1080 IDH1KD tx inconclusive, IL1B secr inh inconclusive (no result: Giardia killer)
Cc1cc(=O)oc2c1ccc1oc(/C(=N/O)c3ccccc3)c(C)c12	HT1080-NT tox inconclusive, HT1080 IDH1KD tx inconclusive, IL1B secr inh -74, TGFb SMAD3 inh inconclusive
O=C(Nc1nc(-c2ccccc2)cs1)c1ccccc1NS(=O)(=O)c1ccc(F)cc1	HT1080-NT tox 6.51µM, HT1080 IDH1KD tx inconclusive, IL1B secr inh -50.0, TGFb SMAD3 inh inconclusive
CC(=O)N1CCN(S(=O)(=O)c2cccc(C(=O)Nc3cc(C(F)(F)F)ccc3N3CCOCC3)c2)CC1	none
CC(C)(C)c1ccc(-n2nc(C(N)=O)c(O)cc2=O)cc1	none
C(=N\NC1=Nc2cccc3cccc1c23)/c1ccccn1	HT1080 IDH1KD tx inconclusive, TGFb SMAD3 inh 2µM
O=C1[C@H]2[C@H](C=CC[C@H]2C(=O)N2CCN(c3ccccc3)CC2)CCN1Cc1ccccc1	none
O=C(CSc1nc2nccnc2c(=O)n1Cc1cccs1)Nc1ccccc1	IL1B secr inh inconclusive
CC(C)(C)NC(=O)c1ccc(COc2ccc(Cl)cc2Cl)o1	HT1080-NT tox inconclusive, IL1B secr inh -69
Cc1ccc(C(=O)CSc2nnc(-c3ccccc3)n2-c2ccccc2)cc1	none (no result: HT1080-NT tox, HT1080 IDH1KD tx, IL1B secr inh, Giardia killer)
O=c1c2oc3nc4c(cc3c2ncn1CCCc1ccccc1)CCCC4	IL1B secr inh -53
CCS(=O)(=O)c1nc(S(=O)(=O)c2ccc(C)cc2)c(N2CCCC(C)C2)s1 (configuration not stated)	IL1B secr inh inconclusive
C=CCOC(=O)c1[nH]c2c(c1C)C(=O)CC(c1ccco1)C2 (configuration not stated)	HT1080-NT tox inconclusive, HT1080 IDH1KD tx 0.37µM, TGFb SMAD3 inh inconclusive
CCC(Oc1ccccc1)C(=O)Nc1nnc(C)s1 (configuration not stated)	none
Cc1cccc(C(=O)N2CCc3cc(CNS(=O)(=O)c4cccs4)ccc32)c1	TGFb SMAD3 inh inconclusive (no result: HT1080-NT tox, HT1080 IDH1KD tx, IL1B secr inh, Giardia killer)
O=C(COc1ccccc1C(=O)O)Nc1ccc(SC(F)F)cc1	none
CC(=O)Nc1sc(NC(=O)c2ccco2)nc1-c1cccs1	Giardia killer inconclusive
Cc1cnc(NC(=O)NCC2CCCC(CNC(=O)Nc3ncc(C)s3)C2)s1 (configuration not stated)	HT1080-NT tox inconclusive, HT1080 IDH1KD tx inconclusive, IL1B secr inh -98.1, TGFb SMAD3 inh inconclusive
O=C(NCc1ccncc1)C1Cc2c(-c3ccc4c(c3)OCO4)ccnc2O1 (configuration not stated)	HT1080-NT tox inconclusive, HT1080 IDH1KD tx inconclusive (no result: Giardia killer)
CC1CCCC(C)N1C(=O)Nc1cccc(Cl)c1 (configuration not stated)	none
CCCCC(=O)Oc1c(S(=O)(=O)c2ccccc2)c(C)nn1C(C)(C)C	HT1080-NT tox inconclusive, HT1080 IDH1KD tx inconclusive, IL1B secr inh -77.2, TGFb SMAD3 inh inconclusive
COc1ccc(NS(=O)(=O)c2ccc3c(c2)n(C)c(=O)n3C)cc1	IL1B secr inh -70
Cc1ccc2[nH]c(=O)c(CN(Cc3nnnn3Cc3ccccc3)C3CCCC3)cc2c1	IL1B secr inh -69

Bioassay records: PubChem BioAssay, National Center for Advancing Translational Sciences (NCATS)
